From PubChem BioAssay (NCI)
This is part of a sample that, as a whole, favours compounds with a hit. Of some 83,000 tested, about 20% had one in any assay.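 Testing used 96-well plates and a 48-hour single-concentration exposure. Example: -40 means 40% of the starting cells died.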 Active and inactive are the calls of the source. The calls were made as follows: active = growth percent below 10; inactive = the rest.

Key:
Test in all cases: NCI-60 one-dose screen, 48 h (100 = growth as untreated, 0 = no growth, -100 = all killed)
Details in all cases: 10 µM
NCI-H23 lung = system: NCI-H23 lung
NCI-H226 lung = system: NCI-H226 lung
NCI-H322M lung = system: NCI-H322M lung
HOP-62 NSCLC = system: HOP-62 NSCLC
NCI-H460 lung = system: NCI-H460 lung
NCI-H522 lung = system: NCI-H522 lung
A549/ATCC NSCLC = system: A549/ATCC NSCLC
786-0 renal = system: 786-0 renal
COLO 205 colon = system: COLO 205 colon
DU-145 prostate = system: DU-145 prostate

Measured: growth

Fc1cc(C(F)(F)F)ccc1-c1cncnc1NC1CCCCCC1
inactive: NCI-H23 lung 92.6% | NCI-H226 lung 82.6% | NCI-H322M lung 104% | HOP-62 NSCLC 93.1% | NCI-H460 lung 102% | NCI-H522 lung 91.3% | A549/ATCC NSCLC 85.4% | 786-0 renal 97.9% | COLO 205 colon 105% | DU-145 prostate 101%

Cc1cc(=O)n2nnc3c4ccccc4ccc3n12
active: COLO 205 colon 8.79%
inactive: NCI-H23 lung 94% | NCI-H226 lung 59.8% | NCI-H322M lung 96.3% | HOP-62 NSCLC 70% | NCI-H460 lung 83.9% | NCI-H522 lung 87.9% | A549/ATCC NSCLC 60.2% | 786-0 renal 89.8% | DU-145 prostate 98.8%

Oc1[nH]c2ccc(Cl)cc2c1/C=c1/ccc2c(c1)N=C(c1cccs1)N=2
inactive: NCI-H23 lung 64.4% | NCI-H226 lung 85% | NCI-H322M lung 78.4% | HOP-62 NSCLC 83.1% | NCI-H460 lung 66.1% | NCI-H522 lung 53.3% | A549/ATCC NSCLC 63.5% | 786-0 renal 66.7% | COLO 205 colon 73% | DU-145 prostate 58.7%

COc1cc(OC)cc(-c2cncn2-c2ccc(-c3nc4cc(OC)cc(OC)c4s3)cc2)c1
inactive: NCI-H23 lung 57.5% | NCI-H226 lung 67.7% | NCI-H322M lung 82.8% | HOP-62 NSCLC 79.7% | NCI-H460 lung 51.3% | NCI-H522 lung 61.3% | A549/ATCC NSCLC 45.4% | 786-0 renal 66% | COLO 205 colon 79.5% | DU-145 prostate 78.1%

Cc1occc1-c1nnc(SCC(=O)c2ccc(NC(=O)CC(C)C)cc2)o1
inactive: NCI-H23 lung 110% | NCI-H226 lung 109% | NCI-H322M lung 106% | HOP-62 NSCLC 99.6% | NCI-H460 lung 108% | NCI-H522 lung 81.9% | A549/ATCC NSCLC 87.7% | 786-0 renal 96.3% | COLO 205 colon 110% | DU-145 prostate 109%

C#Cc1ccc(-n2c(/C=C/c3ccc4ccccc4n3)nc3ncccc3c2=O)cc1
active: NCI-H23 lung -44.9% | NCI-H226 lung -81.9% | NCI-H322M lung -45.1% | HOP-62 NSCLC -34% | NCI-H460 lung -46.3% | NCI-H522 lung -73.9% | A549/ATCC NSCLC -25.8% | 786-0 renal 0.1% | COLO 205 colon -94.9% | DU-145 prostate -37.6%

CCN(CC)Cc1cc(Nc2ccnc3cc(Cl)ccc23)ccc1OC
inactive: NCI-H23 lung 87.8% | NCI-H226 lung 105% | NCI-H322M lung 99% | HOP-62 NSCLC 88% | NCI-H460 lung 90.1% | NCI-H522 lung 69.3% | A549/ATCC NSCLC 89.6% | 786-0 renal 97.4% | COLO 205 colon 62.4% | DU-145 prostate 107%

COc1cccc(C2C3=C(COC3=O)N(CCO)c3cc(OC)ccc32)c1 (stereo not given)
inactive: NCI-H23 lung 26.3% | NCI-H322M lung 44% | HOP-62 NSCLC 30.3% | A549/ATCC NSCLC 18% | 786-0 renal 27.9%
active: NCI-H226 lung 0.496% | NCI-H460 lung 0.788% | NCI-H522 lung -34.8% | COLO 205 colon -16.4% | DU-145 prostate -4.6%

CCOC(=O)C1(CC(C)C)CCOC1=O (stereo not given)
inactive: NCI-H23 lung 102% | NCI-H226 lung 106% | NCI-H322M lung 104% | HOP-62 NSCLC 109% | NCI-H460 lung 103% | NCI-H522 lung 100% | A549/ATCC NSCLC 94.8% | 786-0 renal 107% | COLO 205 colon 115% | DU-145 prostate 105%

Nc1ccccc1NC(=O)CCCCC(=O)Nc1ccc2c(c1)/C(=C/c1ccc[nH]1)C(=O)N2
inactive: NCI-H23 lung 89.6% | NCI-H226 lung 52.2% | NCI-H322M lung 63.3% | HOP-62 NSCLC 83% | NCI-H460 lung 73.9% | NCI-H522 lung 37.5% | A549/ATCC NSCLC 92.9% | 786-0 renal 90.2% | COLO 205 colon 87.4% | DU-145 prostate 70.7%

CCOC(=O)N/N=C\C(C)=N\NC(=O)OCC
inactive: NCI-H23 lung 101% | NCI-H226 lung 119% | NCI-H322M lung 89.5% | HOP-62 NSCLC 96.3% | NCI-H460 lung 102% | NCI-H522 lung 89.2% | A549/ATCC NSCLC 92.6% | 786-0 renal 101% | COLO 205 colon 114% | DU-145 prostate 106%

O=S(=O)(NCCCNc1nccc(-c2c(-c3ccc(F)cc3)nc3sccn23)n1)c1ccc(F)cc1
inactive: NCI-H23 lung 56.2% | NCI-H226 lung 40% | NCI-H322M lung 43.2% | HOP-62 NSCLC 74% | NCI-H460 lung 26.9% | NCI-H522 lung 36.4% | A549/ATCC NSCLC 25.9% | 786-0 renal 59% | COLO 205 colon 21% | DU-145 prostate 44.6%

Nc1c(C(=O)Nc2ccccc2Cl)sc2nc3c(cc12)C(=O)CCC3
active: COLO 205 colon 3.38%
inactive: NCI-H23 lung 42.3% | NCI-H226 lung 75.9% | NCI-H322M lung 37.9% | HOP-62 NSCLC 83.3% | NCI-H460 lung 12.4% | NCI-H522 lung 32.8% | A549/ATCC NSCLC 24.9% | 786-0 renal 91.1% | DU-145 prostate 48.5%

N=C(N)c1ccc(-c2ccc(-c3cccs3)o2)cc1
active: NCI-H460 lung 0.151% | COLO 205 colon -97.4%
inactive: NCI-H23 lung 85.1% | NCI-H226 lung 67.5% | NCI-H322M lung 12.8% | HOP-62 NSCLC 64.7% | NCI-H522 lung 61.9% | A549/ATCC NSCLC 45.4% | 786-0 renal 62.3% | DU-145 prostate 57.9%
